Tb PYK inh = T. brucei pyruvate kinase inhibition. Q57TT1. TbPYK enzyme, Kinase-Glo Plus ATP luminescence, 45 min. Potency, µM (doses to about 76.8 µM), inactives show top-dose activity, negative = inhibition, actives largely listed as inhibitors. 410,000 compounds, 0.12% hits; further: potency means the concentration at half of the fitted maximal effect; on the % scale 0 is the no-effect control and ±100 the full control effect; nearly all actives have a fitted effect of over 50% in size
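ADP (130 uM final) triggers the TbPYK reaction after compound addition; incubation is 45 min at room temperature. Kinase-Glo Plus is then added and luminescence imaged. Normalized data are fitted to concentration-effect curves.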
CHX counter = counter-screen hit for Shiga toxin inhibitors, cycloheximide. cell reporter, cycloheximide protein synthesis inhibition counterscreen. max response, %. 300,000 compounds, 12% hits; in the data active means max response mostly above about 13%, no sharp cut-off; inactive means mostly below about 14%; further: read at 38.3 µM for the half of the compounds with a filed dose; 0% is about no effect
NS1 inh = inhibitors of influenza NS1 protein function; Potency, µM (top dose mostly 46.1 µM), without a hit: at the top dose activity, positive = more growth; 270,000 compounds, 0.4% hits; calls by dose curve; further: potency means the concentration at half of the fitted maximal effect; actives are rising curves; nearly all actives have a fitted effect of over 50% in size
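S. cerevisiae expressing influenza A NS1, grown in glucose, washed, then diluted 1:100 into pH 6.0 -URA galactose medium with 23 nl compound. Growth recovery read as OD600; NS1-free strain serves as control.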
Shiga inhibitor = inhibitors of Shiga toxin in Vero cells; inhibition, % at 38.7 µM; Vero cells, Shiga toxin protein synthesis inhibition reporter; 290,000 compounds, 9.2% hits; in the data active means inhibition mostly above about 28%, no sharp cut-off; inactive means mostly below about 43%; further: 0% is about no effect
LmPK inh = blocks Leishmania mexicana pyruvate kinase activity; Q27686; purified LmPK, Kinase-Glo ATP luminescence, 1 h; Potency, µM (highest dose often 57.5 µM), without a hit: at the highest dose activity change, negative = inhibition, hits mostly inhibitors; 290,000 compounds, 0.37% hits; AID 1721; further: potency means the concentration at half of the fitted maximal effect; on the % scale 0 is the no-effect control and ±100 the full control effect
Target sequence (Q27686 whole entry, looked up): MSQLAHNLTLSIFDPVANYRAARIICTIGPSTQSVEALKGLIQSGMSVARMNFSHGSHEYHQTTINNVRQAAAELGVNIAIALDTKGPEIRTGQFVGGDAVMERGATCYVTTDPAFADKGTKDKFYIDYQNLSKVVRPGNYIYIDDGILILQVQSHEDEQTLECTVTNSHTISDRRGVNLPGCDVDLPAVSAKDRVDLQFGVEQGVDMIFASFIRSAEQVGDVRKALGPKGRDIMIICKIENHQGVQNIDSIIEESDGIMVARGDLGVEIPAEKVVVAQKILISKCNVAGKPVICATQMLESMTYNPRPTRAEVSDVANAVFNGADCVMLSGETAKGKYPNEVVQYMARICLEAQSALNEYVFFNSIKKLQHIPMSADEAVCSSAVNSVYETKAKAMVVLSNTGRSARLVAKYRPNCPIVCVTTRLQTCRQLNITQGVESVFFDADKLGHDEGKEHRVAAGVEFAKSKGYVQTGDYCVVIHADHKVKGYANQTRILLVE
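Purified LmPK (0.1 nM) with 0.5 mM PEP and 0.1 mM ADP in imidazole buffer pH 7.2 with MgCl2/KCl, 1 h at room temperature. ATP formed was read by luciferase luminescence and normalized to no-enzyme and uninhibited controls.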
SARS PLpro yeast = inhibitors of SARS-CoV papain-like protease in yeast | 330,000 compounds, 0.19% hits | S. cerevisiae expressing SARS-CoV PLpro, growth rescue | Potency, µM (top dose mostly 32.9 µM), for inactives: at the top dose activity, positive = growth rescue, actives largely listed as activators; calls by dose curve; further: potency means the concentration at half of the fitted maximal effect; 0% is about no effect; nearly all actives have a fitted effect of over 55% in size
* = called active by the depositor; ? = inconclusive; / = no result given; [ ] = dose if it differs, or a comment. This is one part of a sample in which hits are shown more often than they occur. Unless noted, the call rests on the fitted dose curve; in most records, active means well fitted curve in the direction sought with a large enough effect; inconclusive means small, poorly fitted or top-dose-only effect, or another doubt; inactive means no such curve, though single readings can be large; an effect the other way counts as inactive or inconclusive.

SMILES	Tb PYK inh	CHX counter	NS1 inh	Shiga inhibitor	LmPK inh	SARS PLpro yeast
Cc1cc(=O)[nH]c(N=N/C(=N/Nc2ccccc2C)c2ccccc2)n1	-8%	8	-4%	-14	?	-4%
CSc1ccccc1OCc1cc(C(=O)N2CCN(C3CCCC3)C(=O)C2)no1	?	54*	-20%	41*	-6%	-2%
O=C(Nc1cc(-c2ccc(Cl)cc2)no1)c1ccc(F)cc1	3%	/	/	/	/	/
CCOc1ccccc1NC(=S)NC1CC2CCC1C2 (configuration not stated)	-3%	6	-68%	-1	4%	-2%
O=C(Nc1ccc(Cl)c(Cl)c1)N1CCSCC1	5%	17	-4%	37	-1%	11%
Cc1ccc(NC(=O)CN2C(=O)S/C(=C/c3ccc(-c4cc(C(=O)O)ccc4C)o3)C2=O)cc1C	-17%	-2	15%	-7	9%	5%
NCc1csc(Nc2ccc(C(=O)c3ccccc3)cc2)n1	-11%	/	/	/	/	/
O=C(N/N=C/c1c(O)n(CCc2ccccc2)c(=O)[nH]c1=O)c1ccccc1	-2%	30*	-1%	31*	8%	-2%
C/C(CC(=O)Nc1ccc(Br)cc1)=N\NC(=O)c1cccc(O)c1	0%	44*	25%	69*	-3%	1%
COc1ccccc1N1CCN(C(=O)C(C)CS(=O)(=O)c2ccc3c(c2)NC(=O)CS3)CC1 (configuration not stated)	-2%	8	8%	12	2%	?
CN(C)c1ccc(C=Nc2ccccc2C(N)=O)cc1	-5%	26*	-108%	39	?	-7%
C/C(N)=C(/C#N)C(=O)CSc1nnc(-c2ccc(OC(F)F)cc2)o1	2%	35*	3%	99*	5%	4%
O=C(NC1CCCCC1)c1ccc2c(c1)OCO2	-2%	26*	2%	84*	-6%	1%
COc1ccc(C(=O)Nc2ccccc2C(=O)NC(Cc2ccc(O)cc2)C(=O)NNC(=O)c2ccccc2)cc1 (configuration not stated)	0%	20*	29%	-2	-1%	-10%
Cc1ccc(S(=O)(=O)N2C[C@H]3C(=O)C[C@@H](c4ccccc4)N(S(=O)(=O)c4ccc(C)cc4)[C@H]3C[C@H]2c2cccs2)cc1	-7%	/	/	/	/	/
Cc1cc(Nc2cc(F)ccc2C)nc(-n2nc(C)cc2C)n1	-4%	/	/	/	/	/
Cc1cccc(C(=O)NCC(=O)N2CCCC2)c1	-3%	12*	13%	49*	-6%	-2%
CC(=O)Oc1ccccc1Cn1c(C)c(C(=O)NCc2cccc(Cl)c2)sc1=O	-12%	/	/	/	/	/
COc1cc(C(C)=O)ccc1OCC(=O)N1CCc2ccccc2C1	1%	-3	8%	-3	1%	9%
Cn1/c(=N/NC(=O)c2ccccc2F)sc2ccccc21	6%	35*	/	79*	-2%	0%
COC(=O)C1(C)NC(=O)c2ccccc2N1 (configuration not stated)	-12%	15*	3%	1	-1%	3%
O=C(CSc1nc(-c2ccc(F)cc2)[nH]c1-c1ccc(F)cc1)Nc1ccc2c(c1)OCCO2	1%	/	/	/	/	/
CCc1ccc2oc(C(=O)Nc3cccnc3)c(C)c2c1	-1%	58*	-17%	66*	7%	-12%
O=C(Nc1ccccc1-c1nc2ccccc2o1)c1ccc2c(c1)OCCO2	/	/	4%	/	/	/
COc1cccc(C(=O)N/N=c2\sc3ccccc3n2C)c1	-4%	15*	-39%	20	-2%	-17%
SMILES	Tb PYK inh	CHX counter	NS1 inh	Shiga inhibitor	LmPK inh	SARS PLpro yeast
O=C(Nc1cccc(Cl)c1)N1N=CCC1c1ccccc1 (configuration not stated)	2%	-3	3%	10	4%	1%
Cc1ccccc1C(=O)NNC(=S)Nc1cccc(C(F)(F)F)c1	-8%	28*	-1%	27	-5%	20%
CN(C(=O)c1cc2c(=O)n3ccccc3nc2n1C)C1CCCCC1	0%	62*	1%	105*	0%	3%
COc1cccc(N2C(=O)C(CC(=O)Nc3cccc(F)c3)N(C3CCCC3)C2=O)c1 (configuration not stated)	-1%	/	/	/	/	/
Cc1ccc(NC(=O)OCc2cc(-c3ccccc3)on2)cc1	0%	38*	-4%	75*	-1%	-2%
O=C(/C=C/[C@H]1O[C@@H](n2ccc(=O)[nH]c2=O)[C@H](O)[C@@H]1O)NCc1ccc2c(c1)OCO2	-2%	/	/	/	/	/
CCCC(C)C(=O)Nc1ccc(Cl)cn1 (configuration not stated)	-2%	8.0*	6%	47*	-1%	1%
O=C(Nc1nccs1)c1ccc(COc2ccccc2)o1	-4%	50*	7%	84*	0%	6%
C[C@@H]1C[C@@H]([C@@H](C)CC2CC(=O)NC(=O)C2)C(=O)[C@@H](C)C1	/	-8	/	-16	/	/
CC1CCC(NC(=O)c2ccc3c(c2)N(Cc2ccccc2F)C(=O)c2ccccc2S3=O)CC1 (configuration not stated)	3%	/	/	/	/	/
CCCCNC(=O)c1ccc2c(c1)ncn2C1CCCC1	-6%	34*	-4%	65	7%	13%
CCOc1ccc(CCN2C(=O)C(=O)N([C@@H](Cc3ccccc3)CN3CCC[C@H]3CN3C(=O)C(=O)NC[C@@H]3CC(C)C)C[C@@H]2Cc2ccc(O)cc2)cc1	-2%	/	/	/	/	/
CN(C)c1ccc(C(=O)OCC(=O)NCCNC(=O)COC(=O)c2ccc(N(C)C)cc2)cc1	-7%	30*	-3%	71*	-16%	?
O=C(Nc1nc2n(n1)C(c1ccc(Cl)cc1)C=C(c1ccccc1)N2)c1ccco1 (configuration not stated)	-10%	/	/	/	/	/
O=C(O)CCc1ccc(-c2ccccc2)n1-c1cccc(C(=O)O)c1	-9%	131*	?	174*	-4%	-1%
Cc1ccc(OCC(=O)Nc2ccc(S(=O)(=O)Nc3ncccn3)cc2)c(C(C)(C)C)c1	-4%	/	/	/	/	/
O=C1c2ccccc2S(=O)(=O)N1CCOc1ccc(F)cc1	2%	21*	4%	55	-3%	2%
O=C(N/N=C/c1ccc(Sc2ccccn2)o1)c1cc2ccccc2cc1O	-6%	22*	?	24	-10%	-14%
CC(C)NC(=O)c1cc2ccccc2o1	-5%	5	1%	2	-1%	-16%
O=[N+]([O-])c1ccc(Sc2ccccn2)nc1	-22%	3	2%	31	-2%	0%
C=C(C)Cc1c(C)nc(-c2ccccc2)[nH]c1=O	-5%	18*	-8%	38*	-2%	14%
CC(=O)c1c(C)nc(-c2ccc(Cl)cc2)nc1N	-1%	44*	/	96*	-3%	0%
CC(=O)N1CCC(C(=O)N2CCN(S(=O)(=O)c3cccs3)CC2)CC1	-2%	-1	2%	-6	-8%	-6%
Cc1ccc(Nc2nc(CSc3nnnn3-c3ccccc3)cs2)cc1	-3%	16	2%	36	1%	/

Screens deposited in PubChem by National Center for Advancing Translational Sciences (NCATS).
